Assay [1] relates to Plasmodium falciparum Sir2 (PF13_0152, Sir2A). The experiment in a line: pfSir2 binders on small-molecule microarrays, primary screen, biochemical, small-molecule microarray, 635 nm fluorescence (AID 1098).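 Note: score merges spot fluorescence intensity with its signal-to-noise ratio.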 As to conditions: small-molecule microarray binding, fluorescence 635 nm; higher = more signal.
Assay [2] is described as follows: small-molecule microarray binders of probe aDKK1, primary screen, biochemical, biotinylated probe, 635/667 nm fluorescence (AID 1099).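 Note: score merges 667nm spot fluorescence with signal to noise across triplicate slides.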 As to conditions: higher = more signal.
The nature of assay [3]: small-molecule microarray binders of probe aCHRDL2, primary screen, biochemical, biotinylated probe, 635/667 nm fluorescence (AID 1100). As to conditions: higher = more signal.
Assay [4] can be described thus: splicing luciferase reporter signal modulators, primary screen, spliceosome inhibition project, cell-based, HEK293, splice +/- reporter (AID 1101).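 Note: HEK293 cells carrying a splicing-competent luciferase reporter gene; test concentration not given here.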 The conditions noted are these: luminescence, 24 h, higher = more signal, called active from +8 up or from −8 down. Background: Reporter assays use an easily measured gene product as a stand-in for the process of interest.

The target in assay [5] is Fibroblast growth factor 10 (Homo sapiens) (UniProt O15520). The experiment in a line: FGF10 binders on small-molecule microarrays, primary screen, biochemical, small-molecule microarray, 635 nm fluorescence (AID 1102). As to conditions: FGF10 binding, fluorescence 635 nm, higher = more signal.
The test system of assay [6] is glycogen synthase kinase-3 (GSK3A per assay name; protocol says GSK3B). Description: GSK3 binders on small-molecule microarrays, primary screen, biochemical, small-molecule microarray, 635 nm fluorescence, GSK3A (AID 1103). Note: the record names both GSK3A and GSK3B. As to conditions: small-molecule microarray binding, fluorescence 635 nm; higher = more signal.
The target of assay [7] is Epidermal growth factor receptor (Homo sapiens) (UniProt P00533). The experiment in a line: EGFR binders on small-molecule microarrays, primary screen, biochemical, small-molecule microarray, 635 nm fluorescence (AID 1104).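 Note: score merges 667 nm emission intensity with spot signal to noise over triplicate slides.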 As to conditions: EGFR binding, higher = more signal.
For assay [8], the target named is Follistatin-related protein 3 (Homo sapiens) (UniProt O95633). Description: FSTL3 binders on small-molecule microarrays, primary screen, biochemical, small-molecule microarray, 635 nm fluorescence (AID 1105).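 Note: score merges emission near 667 nm and signal to noise per printed spot across three slides.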 The conditions noted are these: FSTL3 binding, higher = more signal.
Assay [9] concerns the target Dickkopf-related protein 1 (Homo sapiens) (UniProt O94907). Description: DKK1 binders on small-molecule microarrays, primary screen, biochemical, small-molecule microarray, 635 nm fluorescence scan (AID 1106).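 Note: score merges emission near 667 nm with signal to noise over three replicate slides.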 The conditions noted are these: DKK1 binding, higher = more signal.
Assay [10] relates to Inhibin beta A chain (activin A). The experiment in a line: INHBA (activin A) binders on microarrays, primary screen, biochemical, small-molecule microarray, 635 nm fluorescence scan (AID 1107).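 Note: mouse activin A protein probed at 4.33 µg/mL on printed slides; score merges bound-protein fluorescence near 667 nm with spot signal-to-noise.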 As to conditions: small-molecule microarray binding, higher = more signal.
Assay [11] concerns Human papillomavirus type 1a protein E7 (residues 44-93). Description: HPV1a E7 fragment binders on microarrays, primary screen, biochemical, small-molecule microarray, residues 44-93, 635 nm fluorescence (AID 1108).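 Note: E7 fragment applied at 1 µg/mL in TBST for 1 h at 4 C; score combines spot fluorescence with its signal to noise ratio.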 The conditions noted are these: small-molecule microarray binding, fluorescence 635 nm; higher = more signal.
Assay [12] is described as follows: modulators of HCV replicon luciferase signal, primary screen, HCV replication inhibitor project, Huh7 cells, luciferase reporter (AID 1109).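 Note: huh7 hepatoma cells harbouring a luciferase neomycin HCV replicon reporter; luciferase luminescence as measure of HCV replicon replication; test concentration not given here.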 The conditions noted are these: 48 h, higher = more signal. In general terms: In antiviral work, replicon cells carry a viral genome segment that copies itself.
In assay [13] the target is Left-right determination factor 2 (Homo sapiens) (UniProt O00292). The experiment in a line: LEFTY2 binders on small-molecule microarrays, primary screen, biochemical, small-molecule microarray, 635 nm fluorescence scan (AID 1110). As to conditions: LEFTY2 binding, higher = more signal.
The target of assay [14] is Calmodulin-1 (Homo sapiens) (UniProt P0DP23). Description: CALM1 binders on microarrays, EGTA buffer, profiling panel, biochemical, small-molecule microarray, Cy5-labelled CALM1 (AID 1111).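 Note: labelled calmodulin applied in Tris saline Tween buffer holding calcium plus EGTA and DTT.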 The conditions noted are these: Cy5-CALM1 binding fluorescence, higher = more signal.
Assay [15] shares this target. Description: calcium-bound CALM1 binders on microarrays, profiling panel, artefact control for SMM control-protein annotation, biochemical, small-molecule microarray, Cy5-labelled CALM1, plus calcium (AID 1112).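 Note: score merges spot fluorescence with signal to noise from triplicate slides.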 The conditions noted are these: Cy5-CALM1 binding fluorescence, higher = more signal.
A short description of assay [16]: small-molecule microarray binders of probe aWnt5a, primary screen, biochemical, biotinylated probe, 635/667 nm fluorescence (AID 1113).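 Note: score merges 667 nm fluorescence intensity with signal-to-noise per printed feature.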 The conditions noted are these: higher = more signal.
The nature of assay [17]: small-molecule microarray binders of probe aShh, primary screen, biochemical, biotinylated probe, 635/667 nm fluorescence (AID 1114).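 Note: probe is biotin-labelled aShh protein from a stem cell growth factor screen; measures binding of labelled protein to compounds printed on the slide; score merges feature fluorescence at 667 nm with signal-to-noise.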 As to conditions: higher = more signal.
Assay [18] is described as follows: small-molecule microarray binders of probe aNog, primary screen, biochemical, biotinylated probe, 635/667 nm fluorescence (AID 1115).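 Note: probe is biotinylated aNog protein used at 0.15 µg/mL for 1 h at 4 C; z-score combines 667 nm fluorescence of each spot with its signal to noise.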 As to conditions: higher = more signal.
Assay [19] has as its target Torsin-1A-interacting protein 1 (Homo sapiens) (UniProt Q5JTV8). Description: LAP1 binders from COS7 cell lysate, primary screen, small-molecule microarray, 635/667 nm fluorescence (AID 1116). As to conditions: COS7-hLAP1 lysate binding, 635 nm fluorescence, higher = more signal.
For assay [20], the target named is Alpha-bungarotoxin (Bungarus multicinctus) (UniProt P60615). The experiment in a line: alpha-bungarotoxin binders on microarray, profiling panel, artefact control for SMM control protein annotation, biochemical, small-molecule microarray, Alexa647 label, 635/667 nm fluorescence (AID 1117). As to conditions: alpha-BTX-A647 binding fluorescence, higher = more signal.

Activity calls are given as the source filed them.

Fibroblast growth factor 10 (Homo sapiens), sequence (O15520 whole entry, looked up): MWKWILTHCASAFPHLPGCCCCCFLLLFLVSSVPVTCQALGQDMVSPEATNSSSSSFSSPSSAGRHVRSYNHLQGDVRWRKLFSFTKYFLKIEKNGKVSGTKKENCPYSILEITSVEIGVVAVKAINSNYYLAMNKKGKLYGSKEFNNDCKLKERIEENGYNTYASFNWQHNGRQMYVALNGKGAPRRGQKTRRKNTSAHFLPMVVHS
Dickkopf-related protein 1 (Homo sapiens), sequence (O94907 whole entry, looked up): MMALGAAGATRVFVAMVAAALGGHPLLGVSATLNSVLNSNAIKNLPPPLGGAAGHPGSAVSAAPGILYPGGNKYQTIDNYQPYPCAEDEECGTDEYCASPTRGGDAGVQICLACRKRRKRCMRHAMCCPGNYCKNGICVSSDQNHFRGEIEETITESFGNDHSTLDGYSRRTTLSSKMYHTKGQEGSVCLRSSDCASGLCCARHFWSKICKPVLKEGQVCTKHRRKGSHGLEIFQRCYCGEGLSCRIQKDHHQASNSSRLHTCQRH
Epidermal growth factor receptor (Homo sapiens), sequence (P00533 whole entry, looked up): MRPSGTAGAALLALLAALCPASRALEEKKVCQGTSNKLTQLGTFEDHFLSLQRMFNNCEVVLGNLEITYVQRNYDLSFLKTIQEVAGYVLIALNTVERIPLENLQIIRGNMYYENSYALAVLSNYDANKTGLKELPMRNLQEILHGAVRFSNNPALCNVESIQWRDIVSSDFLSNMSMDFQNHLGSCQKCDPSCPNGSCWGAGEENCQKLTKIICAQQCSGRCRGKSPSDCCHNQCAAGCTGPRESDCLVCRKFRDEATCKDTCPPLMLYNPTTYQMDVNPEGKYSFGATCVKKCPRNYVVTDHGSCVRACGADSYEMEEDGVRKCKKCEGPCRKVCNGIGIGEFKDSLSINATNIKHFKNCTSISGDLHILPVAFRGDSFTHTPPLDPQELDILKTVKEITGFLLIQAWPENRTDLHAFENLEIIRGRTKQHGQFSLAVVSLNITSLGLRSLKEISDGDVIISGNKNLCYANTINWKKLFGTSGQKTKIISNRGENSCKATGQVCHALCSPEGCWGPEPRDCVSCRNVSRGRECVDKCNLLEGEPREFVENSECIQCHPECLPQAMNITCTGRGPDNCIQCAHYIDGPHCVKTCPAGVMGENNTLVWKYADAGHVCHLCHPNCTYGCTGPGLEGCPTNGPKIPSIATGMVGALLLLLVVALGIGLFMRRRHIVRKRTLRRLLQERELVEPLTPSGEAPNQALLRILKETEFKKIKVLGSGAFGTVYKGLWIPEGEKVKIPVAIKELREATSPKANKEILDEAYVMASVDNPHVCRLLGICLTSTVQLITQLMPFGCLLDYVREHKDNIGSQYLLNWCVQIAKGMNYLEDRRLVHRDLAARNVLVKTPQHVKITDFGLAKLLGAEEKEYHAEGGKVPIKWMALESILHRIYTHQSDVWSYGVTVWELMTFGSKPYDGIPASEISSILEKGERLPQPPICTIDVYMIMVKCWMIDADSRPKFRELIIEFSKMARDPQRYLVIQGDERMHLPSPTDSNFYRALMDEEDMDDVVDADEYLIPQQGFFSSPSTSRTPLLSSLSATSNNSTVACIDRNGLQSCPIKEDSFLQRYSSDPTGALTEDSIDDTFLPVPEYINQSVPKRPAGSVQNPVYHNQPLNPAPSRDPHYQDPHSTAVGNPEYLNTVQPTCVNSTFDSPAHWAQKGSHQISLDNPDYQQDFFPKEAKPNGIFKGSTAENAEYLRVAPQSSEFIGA
Torsin-1A-interacting protein 1 (Homo sapiens), sequence (Q5JTV8 whole entry, looked up): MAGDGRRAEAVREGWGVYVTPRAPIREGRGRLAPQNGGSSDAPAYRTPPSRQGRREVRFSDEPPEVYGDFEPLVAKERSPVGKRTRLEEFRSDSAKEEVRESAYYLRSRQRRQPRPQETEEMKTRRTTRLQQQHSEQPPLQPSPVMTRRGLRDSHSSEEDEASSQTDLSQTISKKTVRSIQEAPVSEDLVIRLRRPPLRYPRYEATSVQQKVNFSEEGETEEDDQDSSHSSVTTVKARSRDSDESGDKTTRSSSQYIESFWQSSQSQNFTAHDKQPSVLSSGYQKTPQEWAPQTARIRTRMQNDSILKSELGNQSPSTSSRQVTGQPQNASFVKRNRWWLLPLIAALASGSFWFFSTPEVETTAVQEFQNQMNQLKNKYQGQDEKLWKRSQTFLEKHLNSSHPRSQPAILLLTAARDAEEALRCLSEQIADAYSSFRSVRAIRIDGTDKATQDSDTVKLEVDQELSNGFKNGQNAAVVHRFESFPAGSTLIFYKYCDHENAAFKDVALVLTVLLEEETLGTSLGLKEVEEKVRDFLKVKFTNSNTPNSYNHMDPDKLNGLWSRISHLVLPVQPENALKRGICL
Follistatin-related protein 3 (Homo sapiens), sequence (O95633 whole entry, looked up): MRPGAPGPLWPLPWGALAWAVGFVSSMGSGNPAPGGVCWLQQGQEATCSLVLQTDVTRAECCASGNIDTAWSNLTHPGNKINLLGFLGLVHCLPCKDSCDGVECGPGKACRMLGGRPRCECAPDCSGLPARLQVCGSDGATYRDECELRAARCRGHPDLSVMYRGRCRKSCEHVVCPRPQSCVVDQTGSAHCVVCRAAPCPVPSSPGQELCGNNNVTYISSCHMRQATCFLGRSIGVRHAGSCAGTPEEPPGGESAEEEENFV
Left-right determination factor 2 (Homo sapiens), sequence (O00292 whole entry, looked up): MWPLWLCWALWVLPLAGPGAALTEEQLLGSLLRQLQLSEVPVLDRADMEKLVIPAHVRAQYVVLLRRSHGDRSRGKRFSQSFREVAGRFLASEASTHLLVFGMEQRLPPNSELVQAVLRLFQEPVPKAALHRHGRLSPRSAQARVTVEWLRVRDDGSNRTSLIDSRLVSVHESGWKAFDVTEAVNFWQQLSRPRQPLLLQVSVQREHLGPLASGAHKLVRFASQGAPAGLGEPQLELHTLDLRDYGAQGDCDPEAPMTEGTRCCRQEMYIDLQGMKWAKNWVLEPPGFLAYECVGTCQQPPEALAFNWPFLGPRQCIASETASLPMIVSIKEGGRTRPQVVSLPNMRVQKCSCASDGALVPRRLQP
Alpha-bungarotoxin (Bungarus multicinctus), sequence (P60615 whole entry, looked up): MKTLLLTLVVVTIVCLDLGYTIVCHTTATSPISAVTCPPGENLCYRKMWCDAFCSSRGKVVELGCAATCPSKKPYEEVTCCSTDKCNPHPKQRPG

As to `C=CCC(OC(C)=O)[C@@H]1[C@@H](N(Cc2ccc(-c3cccc(C(F)(F)F)c3)o2)C(=O)Cc2ccc(F)cc2)c2cc(OCCCO)ccc2N1C(=O)Cc1ccc2ccccc2c1` (stereo not given in full), the composite z-score in assay [1] is -0.595; in assay [2], -0.341; in assay [3], 0.228; in assay [5] it was -0.195; in assay [6], -1.79; in [7], -0.676. Further, the composite z-score in assay [8] was -0.511; in assay [9] it was -0.286; in assay [10] it was 1.12; in [11], -0.97; in [13] it was -0.511; in [14] it was -0.599. Besides, the composite z-score was 0.218 in assay [15]; -0.0684 in [16]; 0.0684 in assay [17]; -0.352 in assay [18]; -0.016 in assay [19]; -0.772 in assay [20]. Further, the z-score in assay [4] was 0.705 (inactive); in assay [12], 0.022.

Turning to `CCCNC(=O)[C@@]1(Sc2ccc(C)cc2)CC(=O)N(Cc2ccccc2Cl)[C@@H]1c1ccc(CO)cc1I`, the composite z-score in assay [1] is 0.958; in assay [2], 0.147; in [3], 0.864; in assay [5], -0.87; in [6], -0.51; in assay [7], -1.49. The composite z-score in assay [8] was -1.14; in assay [9], -1.54; in [10], 0.472; in [11], 0.135; in assay [13] it was -1.4; in assay [14], 0.284. The composite z-score in assay [15] is 0.321; in assay [16], -0.129; in assay [17] it was -0.132; in [18], 1.91; in assay [19] it was -0.0631; in assay [20], 0.461. Moreover, the z-score is -0.766 (inactive) in [4] and -2.17 in assay [12].

Take `COC(=O)C(CC#Cc1ccc2c(c1)[C@]1(C(=O)N2)[C@H](C(=O)N2CCc3cc(OC)c(OC)cc3C2)[C@H]2C(=O)O[C@H](c3ccccc3)[C@H](c3ccccc3)N2[C@@H]1c1ccccc1OCCO)C(=O)OC`: the composite z-score in assay [1] is 1.3; in assay [2], 0.581; in [3], 0.623; in assay [5], 0.954; in assay [6], 1.34; in assay [7] it was 0.529. The composite z-score in [8] was 1.28; in assay [9], 0.627; in assay [10] it was -0.592; in assay [11], -0.099; in assay [13], 0.815; in assay [14] it was 1.02. The composite z-score in assay [15] was -0.509; in [16] it was -0.0161; in assay [17] it was -0.0289; in assay [18] it was 0.682; in assay [19], 1.59; in assay [20], 2.65. The z-score in [4] is 0.234 (inactive); in assay [12], -2.09.

Turning to `[N-]=[N+]=NCc1ccccc1[C@@H]1OC(c2ccc(OCCCO)cc2)=N[C@]1(Cc1ccccc1N=[N+]=[N-])C(=O)NCC(O)CO` (stereo not given in full), the composite z-score in [1] is 1.29; in assay [2] it was 1.28; in [3], 0.98; in [5], 0.846; in [6] it was 0.898; in assay [7], 0.0004. The composite z-score in assay [8] was 0.418; in [9], 0.0477; in [10], 1.22; in assay [11], 1.18; in assay [13] it was -0.262; in assay [14] it was 2.58. The composite z-score in assay [15] came to 1.23; in [16], 0.61; in assay [17], 0.0048; in assay [18], 2.34; in assay [19] it was 2.74; in assay [20], 0.895. Moreover, the z-score in assay [4] is 1.25 (inactive); in [12], -1.41.

Turning to `COCC(=C=CC[C@H](O)c1ccccc1OCCO)C[C@H](O)COCc1ccccc1`, the composite z-score was 1.54 in assay [1]; 0.132 in assay [2]; -0.316 in assay [3]; 1.49 in assay [5]; 0.342 in [6]; 0.335 in [7]. Besides, the composite z-score was 0.3 in [8]; -0.06 in [9]; 0.627 in [10]; 1.2 in [11]; 0.0832 in assay [13]; 0.324 in [14]. For the same compound, the composite z-score was -0.678 in assay [15]; -0.0685 in assay [16]; 0.275 in assay [17]; 0.589 in assay [18]; 1.36 in assay [19]; -0.346 in assay [20]. The values for the z-score in assay [4] and in [12] were -0.111 (inactive) and -1.51, respectively.

For the compound `CC(C)C(=C=CC[C@H](O)c1ccccc1OCCO)C[C@H](O)c1cc(Cl)cc(Cl)c1O`, the composite z-score in assay [1] was 1.25; in assay [2], -0.0965; in assay [3], -0.13; in assay [5], 1.11; in assay [6], 0.579; in assay [7] it was -0.172. Further, the composite z-score was 0.588 in assay [8]; -0.0053 in assay [9]; 0.149 in [10]; 1.46 in assay [11]; 0.0124 in assay [13]; 0.195 in assay [14]. The composite z-score was 0.271 in [15]; -0.106 in assay [16]; 0.0048 in assay [17]; 0.158 in [18]; 0.962 in assay [19]; 0.919 in assay [20]. The z-score is -0.605 (inactive) in [4] and -1.99 in assay [12].

The values are drawn from PubChem BioAssay.
